# Data as given in PubChem BioAssay (NCATS).
# Several values for one entry are separate records, joined by “and”; a condition that tells them apart may be missing. Equal entries are not always repeated. Records with an inconclusive call do not appear. Where a call stands in place of a potency, no number is given. Activity calls are given as the source filed them. Unless noted, calls come from the whole dose curve; as a rule, active = well fitted curve in the direction sought with a large enough effect; inconclusive = small, poorly fitted or top-dose-only effect, or another doubt; inactive = no such curve, though single readings can be large; an effect the other way counts as inactive or inconclusive.
# Experiments:
# [1] = target: Peroxisome proliferator-activated receptor delta (Homo sapiens) (UniProt Q03181); assay: qHTS assay for small molecule agonists of peroxisome proliferator-activated receptor delta signaling (AID 588534; calls by dose curve)
# Sequence of Peroxisome proliferator-activated receptor delta (Homo sapiens) (Q03181 whole entry, looked up): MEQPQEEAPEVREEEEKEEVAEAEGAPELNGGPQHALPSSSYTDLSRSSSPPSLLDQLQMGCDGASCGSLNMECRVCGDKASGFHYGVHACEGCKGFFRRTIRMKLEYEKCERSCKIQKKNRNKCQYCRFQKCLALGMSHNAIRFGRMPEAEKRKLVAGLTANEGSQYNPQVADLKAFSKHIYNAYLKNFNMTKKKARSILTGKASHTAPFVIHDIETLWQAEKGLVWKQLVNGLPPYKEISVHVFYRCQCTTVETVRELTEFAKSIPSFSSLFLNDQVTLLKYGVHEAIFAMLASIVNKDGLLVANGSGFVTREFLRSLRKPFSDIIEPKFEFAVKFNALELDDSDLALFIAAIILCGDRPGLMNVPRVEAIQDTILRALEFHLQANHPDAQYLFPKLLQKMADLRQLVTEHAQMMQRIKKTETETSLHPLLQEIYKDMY
# Method in brief: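 EC50 and efficacy values derive from Hill fits of a concentration series in a beta-lactamase reporter cell assay. Exposure is 18 hrs at 37 C, with CCF4 fluorescence as the readout.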
# [2] = target: Glucocorticoid receptor (Homo sapiens) (UniProt P04150); assay: qHTS assay for small molecule antagonists of glucocorticoid receptor signaling (AID 588533; active = well fitted inhibition curve with a large enough effect in the signal ratio, with a control signal flat, not every such curve was filed as active; the % refers to the signal ratio;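 note: cells stimulated with 2 nM dexamethasone as agonist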)
# Sequence of Glucocorticoid receptor (Homo sapiens) (P04150 whole entry, looked up): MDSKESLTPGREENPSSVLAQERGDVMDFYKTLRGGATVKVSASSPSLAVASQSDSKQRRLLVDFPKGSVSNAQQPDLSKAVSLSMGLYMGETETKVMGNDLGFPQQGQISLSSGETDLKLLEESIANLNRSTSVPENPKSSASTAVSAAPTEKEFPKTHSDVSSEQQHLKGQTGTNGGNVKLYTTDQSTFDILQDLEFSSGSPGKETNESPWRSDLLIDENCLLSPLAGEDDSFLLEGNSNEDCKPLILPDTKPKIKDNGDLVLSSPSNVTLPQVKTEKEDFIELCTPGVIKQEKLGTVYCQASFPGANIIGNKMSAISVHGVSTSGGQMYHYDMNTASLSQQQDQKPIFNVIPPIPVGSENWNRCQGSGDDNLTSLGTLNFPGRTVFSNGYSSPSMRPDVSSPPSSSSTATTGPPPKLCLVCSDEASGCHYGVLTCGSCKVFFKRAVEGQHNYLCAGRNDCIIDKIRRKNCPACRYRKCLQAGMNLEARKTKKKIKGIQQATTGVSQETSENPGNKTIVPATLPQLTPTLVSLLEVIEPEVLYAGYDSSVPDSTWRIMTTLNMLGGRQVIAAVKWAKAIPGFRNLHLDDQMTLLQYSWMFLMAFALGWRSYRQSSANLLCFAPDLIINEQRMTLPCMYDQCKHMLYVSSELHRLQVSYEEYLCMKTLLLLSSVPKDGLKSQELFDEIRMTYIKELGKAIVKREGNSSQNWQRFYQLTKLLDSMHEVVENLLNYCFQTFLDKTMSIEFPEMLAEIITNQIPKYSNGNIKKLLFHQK
# Method in brief: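 Antagonist-mode qHTS: compound titrations added to GRE-bla HeLa cells, then dexamethasone 2 nM final; 18 h, 37 C. CCF4 FRET fluorescence normalized to dexamethasone and DMSO; IC50 from Hill fit.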
# [3] = target: Thyroid hormone receptor beta (Homo sapiens) (UniProt P10828); assay: qHTS assay for small molecule agonists of thyroid hormone receptor beta signaling (AID 588545; calls by dose curve)
# Sequence of Thyroid hormone receptor beta (Homo sapiens) (P10828 whole entry, looked up): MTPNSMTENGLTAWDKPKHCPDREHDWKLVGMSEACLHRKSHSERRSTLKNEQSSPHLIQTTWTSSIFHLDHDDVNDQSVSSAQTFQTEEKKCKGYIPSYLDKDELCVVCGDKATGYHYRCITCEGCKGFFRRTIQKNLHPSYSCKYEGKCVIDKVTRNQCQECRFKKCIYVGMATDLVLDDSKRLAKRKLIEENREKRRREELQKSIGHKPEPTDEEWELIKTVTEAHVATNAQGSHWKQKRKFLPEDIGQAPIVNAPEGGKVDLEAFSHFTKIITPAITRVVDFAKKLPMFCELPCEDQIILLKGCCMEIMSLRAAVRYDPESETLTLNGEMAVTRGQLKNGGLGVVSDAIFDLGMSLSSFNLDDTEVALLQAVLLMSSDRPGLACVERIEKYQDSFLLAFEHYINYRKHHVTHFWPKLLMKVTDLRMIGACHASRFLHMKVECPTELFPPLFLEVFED
# Method in brief: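 Efficacy and EC50 values derive from Hill fits of qHTS titration data, normalized to 10 nM T3 and DMSO-only wells. HEK 293 reporter cells were stimulated for 18 hrs at 37 C, with beta-lactamase activity measured by CCF4 fluorescence.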
# [4] = qHTS assay for small molecule antagonists of retinoid X receptor alpha signaling (AID 588546; active = well fitted inhibition curve with a large enough effect in the signal ratio, with a control signal flat, not every such curve was filed as active; the % refers to the signal ratio;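 note: cells stimulated with 9-cis-retinoic acid as agonist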); conditions: HEK293T RXRa-UAS-bla, beta-lactamase ratio, antagonist mode; measured here: W530 green channel, cytotoxicity proxy
# Method in brief: (§1)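 Beta-lactamase reporter inhibition, read as CCF4 fluorescence ratio (ex 405, em 460/530 nm) after 2 h at RT. HEK293T UAS-bla cells, 2500/well, were stimulated with 9-cis-RA at 500 or 100 nM final alongside test compound for 18 h at 37 C.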
# [5] = target: Retinoic acid receptor RXR-alpha (Homo sapiens) (UniProt P19793); assay: as above; conditions: HEK293T RXRa-UAS-bla, beta-lactamase ratio, antagonist mode
# Sequence of Retinoic acid receptor RXR-alpha (Homo sapiens) (P19793 whole entry, looked up): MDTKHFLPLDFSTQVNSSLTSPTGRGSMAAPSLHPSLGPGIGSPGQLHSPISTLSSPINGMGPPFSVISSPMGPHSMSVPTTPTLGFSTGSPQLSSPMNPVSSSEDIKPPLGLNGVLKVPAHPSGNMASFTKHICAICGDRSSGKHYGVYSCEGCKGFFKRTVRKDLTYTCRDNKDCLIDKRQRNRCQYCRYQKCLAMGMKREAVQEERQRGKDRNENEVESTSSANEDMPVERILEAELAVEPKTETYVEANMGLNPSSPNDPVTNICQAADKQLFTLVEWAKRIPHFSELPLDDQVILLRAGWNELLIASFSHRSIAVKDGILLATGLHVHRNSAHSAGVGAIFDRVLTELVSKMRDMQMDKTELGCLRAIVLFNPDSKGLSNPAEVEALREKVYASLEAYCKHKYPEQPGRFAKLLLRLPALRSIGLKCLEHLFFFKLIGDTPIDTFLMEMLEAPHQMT
# Method in brief: as §1
# [6] = target: Thyroid hormone receptor beta (Homo sapiens) (UniProt P10828); assay: qHTS assay for small molecule antagonists of thyroid hormone receptor beta signaling (AID 588547; active = well fitted inhibition curve with a large enough effect in the signal ratio, with a control signal flat, not every such curve was filed as active; the % refers to the signal ratio;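 note: cells stimulated with 0.4 nM T3 agonist during compound exposure; series mostly up to about 77 µM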); conditions: TR-UAS-bla HEK293, beta-lactamase ratio, antagonist mode, 18 h
# Method in brief: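 TR-UAS-bla GripTite HEK293 cells in 2% charcoal/dextran FBS medium were preincubated 4 h at 37 C, given compound (0.59 nM to 92 uM) plus 0.4 nM T3 (final) for 18 h, then CCF4 for 2 h at RT; Hill fit gave IC50.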
# [7] = target: Voltage-gated inwardly rectifying potassium channel KCNH2 (Homo sapiens) (UniProt Q12809); assay: qHTS Assay for Small Molecule Inhibitors of the Human hERG Channel Activity (AID 588834);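 note: lower thallium flux fluorescence means stronger hERG block; nearly all actives have a fitted effect of over 50% in size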; note: potency is the fitted concentration of half-maximal effect
# Sequence of Voltage-gated inwardly rectifying potassium channel KCNH2 (Homo sapiens) (Q12809 whole entry, looked up): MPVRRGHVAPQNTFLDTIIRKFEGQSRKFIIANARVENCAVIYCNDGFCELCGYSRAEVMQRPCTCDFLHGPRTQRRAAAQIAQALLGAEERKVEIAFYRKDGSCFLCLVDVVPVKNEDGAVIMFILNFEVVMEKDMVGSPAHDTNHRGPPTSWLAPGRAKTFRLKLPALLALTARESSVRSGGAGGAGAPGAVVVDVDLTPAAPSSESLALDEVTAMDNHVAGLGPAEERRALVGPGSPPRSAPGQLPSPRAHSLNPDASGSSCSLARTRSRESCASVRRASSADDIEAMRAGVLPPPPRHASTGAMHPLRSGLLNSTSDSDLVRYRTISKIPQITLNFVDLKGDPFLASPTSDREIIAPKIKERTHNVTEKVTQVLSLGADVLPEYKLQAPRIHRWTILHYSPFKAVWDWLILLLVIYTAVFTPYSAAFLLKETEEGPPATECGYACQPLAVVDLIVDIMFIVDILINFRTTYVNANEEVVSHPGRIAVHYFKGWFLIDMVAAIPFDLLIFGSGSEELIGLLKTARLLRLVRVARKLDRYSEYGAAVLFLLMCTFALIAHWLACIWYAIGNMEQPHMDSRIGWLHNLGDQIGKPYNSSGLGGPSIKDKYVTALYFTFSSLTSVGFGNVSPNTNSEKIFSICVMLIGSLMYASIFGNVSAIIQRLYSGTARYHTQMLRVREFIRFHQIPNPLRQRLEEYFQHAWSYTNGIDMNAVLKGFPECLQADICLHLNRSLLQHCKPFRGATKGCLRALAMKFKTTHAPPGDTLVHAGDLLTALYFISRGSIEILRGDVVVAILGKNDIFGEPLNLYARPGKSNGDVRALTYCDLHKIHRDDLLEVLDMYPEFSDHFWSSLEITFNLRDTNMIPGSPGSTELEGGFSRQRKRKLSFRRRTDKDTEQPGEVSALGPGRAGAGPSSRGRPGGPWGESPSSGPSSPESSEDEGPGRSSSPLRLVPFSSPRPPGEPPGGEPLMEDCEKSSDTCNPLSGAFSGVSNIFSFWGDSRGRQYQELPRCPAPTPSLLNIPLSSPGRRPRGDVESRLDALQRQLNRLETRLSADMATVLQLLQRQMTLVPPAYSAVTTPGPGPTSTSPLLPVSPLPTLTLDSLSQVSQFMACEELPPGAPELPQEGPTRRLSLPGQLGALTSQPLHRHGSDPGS
# Method in brief: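 hERG block measured as reduced thallium-dye (FluxOR) fluorescence after stimulation buffer addition, read over 2 min. Cells were hERG-BacMam-transduced U2OS exposed to compound ~10 min […]; concentration-response fitted with Hill equation for AC50.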
# [8] = target: Luciferin 4-monooxygenase (Photinus pyralis) (UniProt P08659); assay: Biochemical firefly luciferase enzyme assay for NPC (AID 624030);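 note: purified P. pyralis luciferase at 10 nM with luciferin and ATP substrate; series mostly up to about 59 µM; nearly all actives have a fitted effect of over 70% in size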
# Sequence of Luciferin 4-monooxygenase (Photinus pyralis) (P08659 whole entry, looked up): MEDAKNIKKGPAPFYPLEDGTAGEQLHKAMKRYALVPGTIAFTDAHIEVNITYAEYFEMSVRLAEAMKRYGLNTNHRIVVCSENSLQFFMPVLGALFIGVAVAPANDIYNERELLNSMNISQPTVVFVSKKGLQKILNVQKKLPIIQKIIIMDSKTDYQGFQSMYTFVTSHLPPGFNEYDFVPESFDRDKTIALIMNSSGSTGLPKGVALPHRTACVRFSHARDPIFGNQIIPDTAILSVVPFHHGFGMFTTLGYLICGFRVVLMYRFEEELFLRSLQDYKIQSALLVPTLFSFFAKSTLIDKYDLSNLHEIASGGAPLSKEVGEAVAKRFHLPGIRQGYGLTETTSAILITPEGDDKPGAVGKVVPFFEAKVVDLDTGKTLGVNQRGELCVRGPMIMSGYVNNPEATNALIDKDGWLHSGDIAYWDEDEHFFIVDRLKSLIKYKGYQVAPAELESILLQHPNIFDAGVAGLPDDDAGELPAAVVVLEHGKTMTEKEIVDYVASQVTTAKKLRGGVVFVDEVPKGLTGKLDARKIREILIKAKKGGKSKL
# Method in brief: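 Counter-screen for direct inhibition of the luciferase enzyme by approved-drug library compounds, run at 10 nM enzyme in 50 mM Tris acetate (final). Luminescence was read within 5 min of enzyme-buffer addition and normalized to PTC124 versus DMSO (0%).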
# [9] = target: Peroxisome proliferator-activated receptor gamma (Homo sapiens) (UniProt P37231); assay: qHTS assay for small molecule antagonists of peroxisome proliferator-activated receptor gamma signaling (AID 588537; active = well fitted inhibition curve with a large enough effect in the signal ratio, with a control signal flat, not every such curve was filed as active; the % refers to the signal ratio; note: potency is the fitted concentration of half-maximal effect)
# Sequence of Peroxisome proliferator-activated receptor gamma (Homo sapiens) (P37231 whole entry, looked up): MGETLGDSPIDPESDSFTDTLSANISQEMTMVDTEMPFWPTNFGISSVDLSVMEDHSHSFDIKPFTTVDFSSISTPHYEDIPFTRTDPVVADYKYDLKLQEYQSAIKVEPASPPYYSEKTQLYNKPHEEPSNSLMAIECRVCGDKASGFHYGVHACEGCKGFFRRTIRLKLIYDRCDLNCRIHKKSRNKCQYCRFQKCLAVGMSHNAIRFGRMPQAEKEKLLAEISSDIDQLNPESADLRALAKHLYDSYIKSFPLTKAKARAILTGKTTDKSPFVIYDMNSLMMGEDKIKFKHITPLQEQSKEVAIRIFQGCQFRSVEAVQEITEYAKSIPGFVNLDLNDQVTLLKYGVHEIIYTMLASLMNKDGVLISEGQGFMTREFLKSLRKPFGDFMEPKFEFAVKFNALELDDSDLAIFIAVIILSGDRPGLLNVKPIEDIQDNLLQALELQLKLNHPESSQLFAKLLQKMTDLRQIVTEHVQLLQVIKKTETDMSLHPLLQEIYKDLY
# Method in brief: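 HEK293 cells, PPAR-gamma-UAS-bla, 3000/well. Pre-incubation 6-6.5 h, 37 C. Compound titration with rosiglitazone 50 nM final, 16 h. CCF4 dye, 2 h RT, dual-emission fluorescence.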
# [10] = qHTS assay for small molecule agonists of retinoid X receptor alpha signaling (AID 588544; calls by dose curve); conditions: HEK293T RXRa-UAS-bla, beta-lactamase reporter, 18 h; 530 nm emission
# [11] = target: Retinoic acid receptor RXR-alpha (Homo sapiens) (UniProt P19793); assay: as above
# [12] = target: Peroxisome proliferator-activated receptor gamma (Homo sapiens) (UniProt P37231); assay: qHTS assay for small molecule agonists of peroxisome proliferator-activated receptor gamma signaling (AID 588536; active = well fitted curve in the direction sought with a large enough effect in the signal ratio, with a control signal flat, not every such curve was filed as active; the % refers to the signal ratio)
# Method in brief: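 This is an agonist-mode beta-lactamase reporter assay in HEK293 PPAR-gamma-UAS-bla cells with 1% charcoal/dextran FBS. Compound titrations ran 16 h at 37 C before CCF4 detection. EC50 and efficacy are Hill fits scaled to 2 uM rosiglitazone (100%) and DMSO basal.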
# [13] = S16 Schwann cell viability assay (CellTiter-Glo assay) (AID 624031);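 note: native untransfected S16 rat Schwann cells; cellular ATP luminescence as a viability measure; series mostly up to about 58 µM; nearly all actives have a fitted effect of over 70% in size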
# Method in brief: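 Following overnight culture in 10% FBS DMEM, parental S16 rat Schwann cells are dosed for 24 h at 37 °C. Viability is read as CellTiter-Glo luminescence and expressed as % activity relative to DMSO (0%) and no-cell wells.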
# [14] = target: Vitamin D3 receptor (Homo sapiens) (UniProt P11473); assay: qHTS assay for small molecule antagonists of vitamin D receptor signaling (AID 588541; calls by dose curve;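 note: receptor activated by calcitriol during compound treatment; series mostly up to about 77 µM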)
# Sequence of Vitamin D3 receptor (Homo sapiens) (P11473 whole entry, looked up): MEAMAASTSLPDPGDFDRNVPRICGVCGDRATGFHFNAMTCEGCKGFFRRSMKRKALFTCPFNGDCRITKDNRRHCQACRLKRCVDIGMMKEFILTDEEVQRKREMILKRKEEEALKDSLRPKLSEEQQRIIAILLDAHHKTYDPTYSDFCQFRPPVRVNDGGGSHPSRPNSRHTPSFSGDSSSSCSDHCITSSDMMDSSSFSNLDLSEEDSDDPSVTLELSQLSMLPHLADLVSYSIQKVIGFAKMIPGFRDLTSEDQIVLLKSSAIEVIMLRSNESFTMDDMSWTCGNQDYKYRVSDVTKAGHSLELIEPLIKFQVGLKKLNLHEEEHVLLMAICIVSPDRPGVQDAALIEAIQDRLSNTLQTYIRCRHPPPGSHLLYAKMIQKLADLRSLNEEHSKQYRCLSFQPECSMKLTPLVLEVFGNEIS
# Method in brief: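 VDR-UAS-bla HEK293T cells (2000/well, 2% charcoal-stripped FBS) were treated with titrated compounds plus 1-alpha,25-dihydroxyvitamin D3 (50 nM or 3 nM final) for 16 h at 37 C. CCF4 beta-lactamase fluorescence was read; Hill fits gave IC50.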
# [15] = S16 Schwann cell PMP22 intronic element firefly luciferase assay (AID 624032); note: series mostly up to about 58 µM; nearly all actives have a fitted effect of over 30% in size
# Method in brief: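 Rat S16 Schwann cells stably carrying a PMP22 intronic element-driven Fluc reporter were seeded overnight, then exposed to compounds for 24 h at 37 °C. Luminescence was normalized to PTC124 (positive control) and DMSO (0% activity).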
structure (smiles),measurement,setting,value
Nc1ccccc1N,outcome,[1],inactive
Cc1ccc(N)cc1O,outcome,[1],inactive
Nc1ccc(Cl)cc1,Potency,[2],inactive
same,outcome,[1],inactive
same,outcome,[3],inactive
same,max response,[4],-14.8%
same,max response,[5],-9.24% (inactive)
same,activity change % (negative = inhibition),[6],5.44% (inactive)
same,Potency,[7],inactive
same,Potency,[8],inactive
NCCc1c[nH]c2ccc(O)cc12,Potency,[7],inactive
O=C(O)CCCOc1ccc(Cl)cc1Cl,Potency,[9],inactive
same,outcome,[3],inactive
same,max response,[4],17.8%
same,max response,[5],-3.54% (inactive)
same,activity change % (negative = inhibition),[6],12.5% (inactive)
O=C(O)CC[N+](=O)[O-],Potency,[7],inactive
S=C(NC1CCCCC1)N1CCC(c2cnc[nH]2)CC1,Potency,[7],inactive
C[C@@H](N)Cc1cnc[nH]1,Potency,[7],inactive
CC(C)(O)C(=O)Nc1ccc([N+](=O)[O-])c(C(F)(F)F)c1,max response,[10],11.6%
same,Potency,[11],inactive
same,outcome,[3],inactive
same,max response,[4],15.1%
same,max response,[5],-2.4% (inactive)
same,activity change % (negative = inhibition),[6],23.5% (inactive)
same,Potency,[7],inactive
CC[C@@]1(O)C(=O)OCc2c1cc1n(c2=O)Cc2cc3ccccc3nc2-1,Potency,[7],inactive
O=C(O)[C@@H]1CCN1,Potency,[7],inactive
Cc1c(C(=O)c2cccc3ccccc23)c2cccc3c2n1[C@H](CN1CCOCC1)CO3,Potency,[7],6.31 µM (active)
CCCN(CCC)[C@@H]1CCc2ccc(O)cc2C1,Potency,[7],2.51 µM (active)
CC(=O)NCCc1c[nH]c2ccccc12,Potency,[7],inactive
CC(C)Oc1cccnc1N(C)C1CCN(Cc2ccccc2)CC1,Potency,[7],6.31 µM (active)
CNCCc1c[nH]c2ccc(O)cc12,Potency,[7],inactive
NC(=NCCC[C@H](N)C(=O)O)N[N+](=O)[O-],Potency,[7],inactive
Cc1nccc2c1[nH]c1ccccc12,Potency,[7],inactive
NC(CP(=O)(O)O)C(=O)O (stereo unspecified),Potency,[7],inactive
c1ccc(CCCN2CCN(CCOC(c3ccccc3)c3ccccc3)CC2)cc1,Potency,[7],0.501 µM (active)
Cn1cnc(CCN)c1,Potency,[7],inactive
COc1cc(C(O)CN)ccc1O (stereo unspecified),Potency,[7],inactive
NC(CCP(=O)(O)O)C(=O)O (stereo unspecified),Potency,[7],inactive
CNCCc1ccc(O)c(O)c1,Potency,[7],inactive
COC(C)(C)CCCC(C)C/C=C/C(C)=C/C(=O)OC(C)C (stereo unspecified),outcome,[12],inactive
same,max response,[10],13.2%
same,Potency,[11],inactive
same,outcome,[3],inactive
same,max response,[4],2.28% and 4.86%
same,max response,[5],-11.7% (inactive) and -5.86% (inactive)
same,activity change % (negative = inhibition),[6],-7.54% (inactive) and 20% (inactive)
same,Potency,[7],inactive
same,Potency,[8],inactive
same,Potency,[13],inactive
O=C1CCCN1CC#CCN1CCCC1,Potency,[7],inactive
CCCN1CCO[C@@H]2c3cc(O)ccc3OC[C@H]21,Potency,[7],inactive
Oc1ccc2c3c1O[C@H]1c4[nH]c5c(c4C[C@@]4(O)[C@@H](C2)N(CC2CC2)CC[C@]314)C[C@@]1(O)[C@H]2Cc3ccc(O)c4c3[C@@]1(CCN2CC1CC1)[C@H]5O4,Potency,[7],inactive
O=C(O)Cc1cnc[nH]1,Potency,[7],inactive
O=C1C(I)=CC(=C(c2cc(I)c(O)c(I)c2)c2ccccc2C(=O)O)C=C1I,Potency,[7],inactive
NC1CC1c1ccccc1 (stereo unspecified),Potency,[7],inactive
NCCc1c[nH]c2ccccc12,Potency,[7],inactive
C[C@]12CCC3C(CC[C@H]4C[C@H](O)CC[C@]34C)C1CC[C@@H]2C(=O)CO (stereo partly specified),Potency,[7],inactive
CC(Cc1ccc(O)cc1)NCC(O)c1cc(O)cc(O)c1 (stereo unspecified),Potency,[7],inactive
CN[C@@H](C)[C@H](O)c1ccccc1,Potency,[7],inactive
c1ccc2sc(C3(N4CCCCC4)CCCCC3)cc2c1,Potency,[7],2.82 µM (active)
Clc1ccc(C(c2ccc(Cl)cc2)n2cc[n+](CC(OCc3ccc(Cl)cc3Cl)c3ccc(Cl)cc3Cl)c2)cc1 (stereo unspecified),Potency,[7],11.2 µM (active)
CC(=O)[C@H]1CCC2C3CC[C@H]4C[C@H](O)CC[C@]4(C)C3CC[C@@]21C (stereo partly specified),Potency,[7],inactive
C[N+]1(C)C2CCC1CC(OC(=O)C(CO)c1ccccc1)C2 (stereo unspecified),Potency,[7],inactive
O=[N+]([O-])c1c2ccccc2cc2ccccc12,Potency,[9],31.6 µM (active)
same,Potency,[14],inactive
same,max response,[10],3.63%
same,Potency,[11],inactive
same,outcome,[3],inactive
same,activity change % (negative = inhibition),[6],0.364% (inactive)
same,Potency,[7],inactive
same,Potency,[8],inactive
O=C(O)c1ccccc1O,Potency,[8],inactive
COC(=O)[C@@H](N)CCCN=C(N)N[N+](=O)[O-],Potency,[8],inactive
same,Potency,[13],inactive
same,Potency,[15],inactive
Cc1ccc(Cl)c(O)c1,Potency,[8],inactive
same,Potency,[13],inactive
same,Potency,[15],inactive
CC(C)NC(C)Cc1ccc(I)cc1 (stereo unspecified),Potency,[7],8.91 µM (active)
same,Potency,[8],inactive
same,Potency,[13],inactive
same,Potency,[15],inactive
NC(=O)CN1CC(O)CC1=O (stereo unspecified),Potency,[7],inactive
same,Potency,[8],inactive
same,Potency,[13],inactive
same,Potency,[15],inactive
CC[N+]1(CCOC(=O)C(O)(c2ccccc2)c2ccccc2)CCCCC1,Potency,[7],inactive
same,Potency,[8],inactive
same,Potency,[13],inactive
CCC1(CCC(C)C)C(=O)NC(=O)NC1=O,Potency,[8],inactive
CCCCc1ccc(C(=O)O)nc1,Potency,[7],inactive
same,Potency,[8],inactive
same,Potency,[13],inactive
same,Potency,[15],inactive
